Publication PMC5540273 (PLoS ONE, 2017)

Tests used:
Conditions in all cases: concentration: 1 μM, replicates: in singlicate; n = 1
SNARK = tested on: T1, SNARK
T1 construct: gene NUAK2

SNRK = tested on: SNRK
SRC = tested on: SRC
SRMS = tested on: SRMS
SRPK1 = tested on: SRPK1
SRPK2 = tested on: SRPK2
SRPK3 = tested on: SRPK3
STK16 = tested on: STK16
STK33 = tested on: STK33
STK35 = tested on: STK35
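Also: KINOMEscan kinase panel screen.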

CNC(=O)c1ccccc1Nc1nc(Nc2ccc(N3CCOCC3)cc2)ncc1Cl.Cl [GSK1576028]
%Inh (SNARK): 99.2%
%Inh (SNRK): 0%
%Inh (SRC): 100%
%Inh (SRMS): 67%
%Inh (SRPK1): 98.1%
%Inh (SRPK2): 35%
%Inh (SRPK3): 78%
%Inh (STK16): 99.2%
%Inh (STK33): 98.6%
%Inh (STK35): 50%

Cl.c1ccc(-c2ccc3c(Nc4ccc5[nH]ncc5c4)ccnc3c2)nc1 [GW440137]
%Inh (SNARK): 20%
%Inh (SNRK): 0%
%Inh (SRC): 33%
%Inh (SRMS): 0%
%Inh (SRPK1): 31%
%Inh (SRPK2): 0%
%Inh (SRPK3): 0%
%Inh (STK16): 30%
%Inh (STK33): 0%
%Inh (STK35): 0%

CCn1c(-c2nonc2N)nc2c(C#CC(C)(C)O)nc(OC[C@H](N)c3ccccc3)cc21 [GSK943949]
%Inh (SNARK): 92.8%
%Inh (SNRK): 0%
%Inh (SRC): 1%
%Inh (SRMS): 4%
%Inh (SRPK1): 41%
%Inh (SRPK2): 0%
%Inh (SRPK3): 24%
%Inh (STK16): 9%
%Inh (STK33): 0%
%Inh (STK35): 0%

CN(C)S(=O)(=O)c1cc(-c2ccc3nccc(-c4cccc(S(N)(=O)=O)c4)c3c2)cnc1N [GSK1669921]
%Inh (SNARK): 22%
%Inh (SNRK): 12%
%Inh (SRC): 0%
%Inh (SRMS): 0%
%Inh (SRPK1): 13%
%Inh (SRPK2): 0%
%Inh (SRPK3): 19%
%Inh (STK16): 45%
%Inh (STK33): 3%
%Inh (STK35): 8%

CN(c1ccc(NC(=O)Nc2cc(C(F)(F)F)ccc2F)cc1)c1ccnc(Nc2ccc(S(N)(=O)=O)cc2)n1 [GW809893]
%Inh (SNARK): 0%
%Inh (SNRK): 5%
%Inh (SRC): 99.7%
%Inh (SRMS): 0%
%Inh (SRPK1): 18%
%Inh (SRPK2): 0%
%Inh (SRPK3): 20%
%Inh (STK16): 12%
%Inh (STK33): 81%
%Inh (STK35): 10%

Cn1cc(-c2ccc3c(c2)CCN3C(=O)Cc2cccc(Cl)c2)c2c(N)ncnc21 [GSK2606590]
%Inh (SNARK): 18%
%Inh (SNRK): 0%
%Inh (SRC): 21%
%Inh (SRMS): 0%
%Inh (SRPK1): 0%
%Inh (SRPK2): 0%
%Inh (SRPK3): 11%
%Inh (STK16): 11%
%Inh (STK33): 0%
%Inh (STK35): 0%

COc1cc(Nc2nccc(N3CCC(NC(=O)Nc4cccc(C(C)=O)c4)C3)n2)cc(OC)c1OC (centres unmarked) [GSK1379753]
%Inh (SNARK): 21%
%Inh (SNRK): 0%
%Inh (SRC): 10%
%Inh (SRMS): 0%
%Inh (SRPK1): 50%
%Inh (SRPK2): 0%
%Inh (SRPK3): 0%
%Inh (STK16): 83%
%Inh (STK33): 0%
%Inh (STK35): 0%

Cc1ccc(C(=O)Nc2ccc(Nc3ccnc4cc(-c5nccs5)ccc34)cc2O)cc1.Cl [GW494702]
%Inh (SNARK): 10%
%Inh (SNRK): 0%
%Inh (SRC): 60%
%Inh (SRMS): 89%
%Inh (SRPK1): 12%
%Inh (SRPK2): 31%
%Inh (SRPK3): 13%
%Inh (STK16): 0%
%Inh (STK33): 9%
%Inh (STK35): 0%

COc1cc(Nc2ncc3c(C)nc(-c4cc5ccccc5[nH]4)n3n2)cc(OC)c1OC [GW869516]
%Inh (SNARK): 9%
%Inh (SNRK): 0%
%Inh (SRC): 90.1%
%Inh (SRMS): 13%
%Inh (SRPK1): 9%
%Inh (SRPK2): 6%
%Inh (SRPK3): 19%
%Inh (STK16): 86%
%Inh (STK33): 10%
%Inh (STK35): 0%

CCCCc1nn2ncccc2c1-c1ccnc(Nc2ccc(N3CCN(C)CC3)cc2)n1 [GW684941]
%Inh (SNARK): 90.2%
%Inh (SNRK): 0%
%Inh (SRC): 98.8%
%Inh (SRMS): 0%
%Inh (SRPK1): 63%
%Inh (SRPK2): 6%
%Inh (SRPK3): 26%
%Inh (STK16): 86%
%Inh (STK33): 39%
%Inh (STK35): 0%

COc1cc(Nc2nccc(-c3c(-c4cccc(NC(=O)c5c(F)cccc5F)c4)nn4ccccc34)n2)cc(OC)c1OC [GSK323521]
%Inh (SNARK): 40%
%Inh (SNRK): 0%
%Inh (SRC): 22%
%Inh (SRMS): 0%
%Inh (SRPK1): 0%
%Inh (SRPK2): 21%
%Inh (SRPK3): 30%
%Inh (STK16): 15%
%Inh (STK33): 11%
%Inh (STK35): 0%

Cl.Cl.NCC(NCc1ccc(-c2ccnc3[nH]ccc23)s1)c1ccccc1 (centres unmarked) [GSK1321565]
%Inh (SNARK): 93.5%
%Inh (SNRK): 0%
%Inh (SRC): 0%
%Inh (SRMS): 0%
%Inh (SRPK1): 68%
%Inh (SRPK2): 83%
%Inh (SRPK3): 77%
%Inh (STK16): 49%
%Inh (STK33): 76%
%Inh (STK35): 0%

c1ccc(-c2n[nH]cc2Nc2ccnc3ccccc23)nc1 [GW694077]
%Inh (SNARK): 27%
%Inh (SNRK): 0%
%Inh (SRC): 0%
%Inh (SRMS): 0%
%Inh (SRPK1): 69%
%Inh (SRPK2): 46%
%Inh (SRPK3): 90%
%Inh (STK16): 15%
%Inh (STK33): 6%
%Inh (STK35): 0%

C[C@@H](Oc1cc(-n2cnc3cc(-c4ccnc(NCCS(C)(=O)=O)c4)ccc32)sc1C(N)=O)c1ccccc1Cl [GSK907232]
%Inh (SNARK): 95.4%
%Inh (SNRK): 0%
%Inh (SRC): 48%
%Inh (SRMS): 0%
%Inh (SRPK1): 84%
%Inh (SRPK2): 0%
%Inh (SRPK3): 82%
%Inh (STK16): 27%
%Inh (STK33): 0%
%Inh (STK35): 15%

Clc1ccc(-c2nn3ncccc3c2-c2ccnc(Nc3ccc4c(c3)OCCO4)n2)cc1 [GW829116]
%Inh (SNARK): 0%
%Inh (SNRK): 0%
%Inh (SRC): 44%
%Inh (SRMS): 13%
%Inh (SRPK1): 0%
%Inh (SRPK2): 0%
%Inh (SRPK3): 0%
%Inh (STK16): 32%
%Inh (STK33): 0%
%Inh (STK35): 0%

Cc1ccc(C(=O)N2CC[C@@H](O)C2)cc1-n1c(C)cc(OCc2ccc(F)cc2F)c(Br)c1=O
%Inh (SNARK): 0%
%Inh (SNRK): 0%
%Inh (SRC): 97.7%
%Inh (SRMS): 0%
%Inh (SRPK1): 0%
%Inh (SRPK2): 0%
%Inh (SRPK3): 0%
%Inh (STK16): 19%
%Inh (STK33): 2%
%Inh (STK35): 0%

O=C(Nc1cccc(-c2nn3ncccc3c2-c2ccnc(Nc3ccccc3)n2)c1)c1c(F)cccc1F [GSK198271]
%Inh (SNARK): 32%
%Inh (SNRK): 45%
%Inh (SRC): 62%
%Inh (SRMS): 94.9%
%Inh (SRPK1): 32%
%Inh (SRPK2): 0%
%Inh (SRPK3): 0%
%Inh (STK16): 7%
%Inh (STK33): 0%
%Inh (STK35): 79%
